Rab9 prom act: qHTS Assay for Rab9 Promoter Activators; 320,000 compounds, 2.8% hits; Huh7 Rab9 promoter-luciferase reporter, luminescence, 24 h; AID 485297, 2010; Potency, µM (highest dose often 9.22 µM), inactives show at the top dose activation, negative = inhibition, hits mostly activators; also: % of control where 0% means no effect; nearly all actives have a fitted effect of over 60% in size
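Cells were plated at 1500 per well in reduced-serum medium with 10% FBS and left 2 h. Compound in DMSO was then added for 24 h at 37 °C. Reporter signal was read by luminescence after 10 min with luciferase detection reagent.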
SMN2 splice enh: qHTS Assay for Enhancers of SMN2 Splice Variant Expression | HEK293 SMN2-luciferase splicing reporter, luminescence, 30-36 h | Potency, µM (top dose mostly 46.1 µM), without a hit: at the top dose activity change, positive = activation, usual class: activators | 210,000 compounds, 2.8% hits; also: % of control where 0% means no effect; nearly all actives have a fitted effect of over 55% in size
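HEK293 cells carry an SMN2 […]–luciferase reporter in which exon 7 inclusion puts luciferase in frame. Cells were plated 10-12 h before compound addition, then incubated 30-36 h at 37C. ONE-Glo luminescence was read; sodium butyrate at 4.5 mM final served as control.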
FLuc modulator: qHTS profiling assay for firefly luciferase inhibitor/activator using purifed enzyme and Km concentrations of substrates (counterscreen for miR-21 project). Potency, µM (series often up to 57.5 µM), without a hit: at the top dose activity change, negative = inhibition, usual class: inhibitors. purified FLuc, Km substrates, luminescence inhibition. 360,000 compounds, 6.9% hits. Luciferin 4-monooxygenase (Photinus pyralis), P08659. AID 588342, 2011;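 also: plate controls were vehicle for no effect and reference inhibitor for full effect; nearly all actives have a fitted effect of over 55% in size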
Target sequence (P08659 whole entry, looked up): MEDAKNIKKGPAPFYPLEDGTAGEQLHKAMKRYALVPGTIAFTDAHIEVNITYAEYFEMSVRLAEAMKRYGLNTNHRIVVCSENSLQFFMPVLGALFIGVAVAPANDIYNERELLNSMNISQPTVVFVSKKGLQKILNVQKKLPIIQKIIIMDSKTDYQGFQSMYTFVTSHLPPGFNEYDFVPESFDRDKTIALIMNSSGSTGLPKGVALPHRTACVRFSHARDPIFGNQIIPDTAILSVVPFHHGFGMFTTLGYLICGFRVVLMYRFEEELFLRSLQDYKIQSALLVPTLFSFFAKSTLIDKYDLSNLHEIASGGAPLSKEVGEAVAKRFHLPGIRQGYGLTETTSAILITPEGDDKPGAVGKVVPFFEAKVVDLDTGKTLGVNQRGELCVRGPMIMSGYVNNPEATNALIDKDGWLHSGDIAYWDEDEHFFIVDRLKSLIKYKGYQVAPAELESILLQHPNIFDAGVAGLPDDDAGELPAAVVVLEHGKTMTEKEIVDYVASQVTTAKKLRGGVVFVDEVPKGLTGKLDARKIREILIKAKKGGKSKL
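Biochemical qHTS of compounds, final roughly 60 µM downward over six points, against 10 nM purified firefly luciferase using Km concentrations of substrates (10 uM D-luciferin, 10 uM ATP) in Tris acetate pH 7.5 buffer; luminescence output.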
NPC1 prom act: qHTS Assay for NPC1 Promoter Activators; Huh7 NPC1 promoter luciferase reporter, 24 h; Potency, µM (titrated, usually from 9.22 µM), for the others: at the top dose activation, actives largely listed as activators; 320,000 compounds, 2.4% hits; AID 485313, 2010; also: % of control where 0% means no effect; nearly all actives have a fitted effect of over 60% in size
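Huh7 cells stably carrying NPC1 promoter–luciferase, plated in Opti-MEM with 10% FBS for 2 h, were exposed to compound in DMSO for 24 h at 37 °C; luciferase reagent was added for 10 min and luminescence read.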
Luc counter: Counterscreen for Luciferase (Kinase-Glo TM) Inhibition. AID 1379, 2008. 200,000 compounds, 0.28% hits. Potency, µM (highest dose often 38.3 µM), inactives show at the top dose activity change, negative = inhibition, actives largely listed as inhibitors. Kinase-Glo luciferase, ATP luminescence, 8 min; also: % is scaled to controls: 0 for no effect and ±100 for the full control effect; nearly all actives have a fitted effect of over 60% in size
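Inhibition of Kinase-Glo luciferase light generation was assessed at 10 uM ATP in pH 7.2 imidazole buffer, with luminescence measured after eight minutes at ambient temperature.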
* marks the source's active call; other numbers are inactive results; u = inconclusive; x = not tested or not shown; [ ] = another dose, or the depositor's remark. Only some compounds are listed: those with a hit (about 7.3% of all), similar ones and a draw of the others. Calls follow the shape of the dose curve; as a rule, active = well fitted curve in the direction sought with a large enough effect; inconclusive = small, poorly fitted or top-dose-only effect, or another doubt; inactive = no such curve, though single readings can be large; an effect the other way counts as inactive or inconclusive. Potency is read from the fitted curve at half-maximal effect.

SMILES	Rab9 prom act	SMN2 splice enh	FLuc modulator	NPC1 prom act	Luc counter
CCOc1ccc(CC(=O)NNC(=O)NC2CCCCC2)cc1	1.6%	2.5%	-1.5%	0.5%	0.8%
CC(C)(C)c1ccc(-n2ncc3c2CCCC3NC(=O)c2csnn2)cc1 (stereo not given)	-5.0%	x	-4.6%	-6.5%	x
O=C(O)COc1ccccc1/C=N/NC(=O)c1cc(-c2ccc(F)cc2)nc2ccccc12	-3.6%	-0.6%	1.9µM*	-2.8%	-3.8%
N#Cc1cccc(NC(=O)C2CCN(S(=O)(=O)c3ccc4c(c3)CCCN4C(=O)C3CCC3)CC2)c1	x	x	-9.4%	x	x
O=C(CCCC(=O)c1ccc(F)cc1)c1ccc(F)cc1	1µM*	x	3.01µM*	2.82µM*	x
COc1ccc(-c2c3c(=O)n(C)c(=O)n(C)c3cn2-c2cccc(N)c2)cc1	x	10.8%	-17.3%	x	x
Oc1ccccc1C=Nc1ccccc1-c1nc2ccccc2[nH]1	u	31.6µM*	u	u	-1.0%
Cc1ccc(-n2ncc(C(=O)NCCN3CCN(C)CC3)c2C2CCN(C(=O)OC(C)(C)C)CC2)c(C)c1	x	x	-5.9%	x	x
COc1ccc(NC(=O)c2cn(-c3ccccc3)nc2-c2cc3ccccc3o2)cc1	15.2%	-4.9%	8.49µM*	10.1%	-4.3%
Cc1ccc2[nH]c(-c3cccc(F)c3)cc(=O)c2c1	-10.9%	-1.9%	13.5µM*	-4.6%	0.5%[39.9 µM]
CC(=O)Nc1ccc(NC(=O)C2Cc3ccccc3N2C(=O)c2ccccc2)cc1 (stereo not given)	x	x	-4.6%	x	x
CCCc1cc(C(=O)Nc2cccnc2)no1	8.0%	18.7%	15.1µM*	0.6%	u
O=C(CNC(=O)c1ccc(-c2ccccc2)cc1)Nc1ccc(S(=O)(=O)Nc2ncccn2)cc1	12.7%	x	16.9µM*	-2.0%	x
O=C(Nc1ccc2c(c1)ncn2C1CCCCC1)c1ccco1	3.55µM*	22.6%	13.5µM*	u	-4.1%
COc1ccc(-n2cc(CNCCc3nc(C)cc(C)n3)c(-c3ccccc3Cl)n2)cc1	11.6%	-78.2%	u	-9.5%	-3.8%
CSc1ccc(-c2nnn(Cc3ccc(C)cc3)n2)cc1	u	17.5%	10.7µM*	u	13.9%
CN1/C(=C\C(=O)c2cccc([N+](=O)[O-])c2)Sc2ccccc21	2µM*	x	1.35µM*	1.26µM*	x
CC1CCc2c(sc(NC(=O)c3ccc(-c4ccccc4[N+](=O)[O-])o3)c2C#N)C1 (stereo not given)	14.2%	-10.0%	10.7µM*	3.9%	-3.6%
O=NN(Cc1ccc(Cl)cc1)[C@@H](C(=O)O)c1ccccc1	x	0.7%[9.22 µM]	x	x	1.3%[7.66 µM]
Cc1cccc(OCc2nc3ccccc3c(=O)n2N)c1	u	u	16.9µM*	u	-9.1%
COC(=O)c1ccc2nc(NC(=O)CN3C(=O)CCC3=O)sc2c1	3.4%	7.1%	u	-3.5%	-4.7%
CCN(CC)C(=O)Cn1cc(SCC(=O)Nc2cccc(F)c2)c2ccccc21	x	x	-9.9%	x	x
Cc1c2cnn(-c3ccccc3)c(=O)c2c(C)n1CCCC(=O)Nc1cc(F)ccc1F	x	-3.4%	-5.8%	x	x
CSC1=NNC(c2ccc(C(C)(C)C)cc2)=NN1	u	x	12µM*	u	x
Cc1c(Cc2ccccc2)c(=O)oc2cc(OC(=O)c3ccccc3)ccc12	-3.3%	-10.5%	u	-5.3%	2.9%
SMILES	Rab9 prom act	SMN2 splice enh	FLuc modulator	NPC1 prom act	Luc counter
CCN(CC)CCCCn1c(-c2ccccc2)nc2c(NCCOC)nc(C)nc21	x	-0.6%	x	x	-1.8%
CN(C)c1ccc(NC(=O)c2cccc(C(=O)Nc3ccc(N(C)C)cc3)n2)cc1	3.16µM*	14.1µM*	1.51µM*	2.82µM*	-9.0%
COC(=O)COc1cc2ccccc2cc1C(=O)Nc1ccccc1	-0.5%	-31.3%	9.53µM*	0.1%	2.6%
O=C(c1cc(-c2cccc(Cl)c2)on1)N1CCc2ccccc2C1	0.4%	x	-13.9%	1.5%	x
O=C(/C=C/c1ccc2c(c1)OCO2)N1CCN(c2n[nH]c(=O)[nH]c2=O)CC1	-2.3%	x	21.3µM*	-3.6%	x
COc1ccc(C(=O)Nc2cnn(Cc3c(F)cccc3Cl)c2)cc1OC	16.1%	x	19µM*	18.9%	x
CC(C)(C)NC(=O)Nc1ccccc1C(N)=O	-0.6%	-5.5%	1.1%	-0.6%	-1.7%
COc1cccc(NC(=O)CSc2ncc3c(n2)-c2ccc(Cl)cc2N(C)S3(=O)=O)c1	x	x	-6.2%	x	x
CCCCN(CC)C(=O)c1cc2cc3ccc(OC)cc3nc2o1	u	-4.6%	15.1µM*	u	-1.7%
CCOC(=O)c1cc(-c2ccc3c(c2)OCCO3)n[nH]1	1.58µM*	x	2.39µM*	3.16µM*	-3.7%
Cn1cccc1C(=O)NCC1COc2ccccc2O1 (stereo not given)	3.16µM*	x	2.2%	u	x
CCOC(=O)C1CSC(Cc2ccc(OCc3ccc([N+](=O)[O-])cc3)cc2)N1 (stereo not given)	x	12.6µM*	x	x	-4.2%
Nc1ccc2nn(-c3cccc4ccccc34)nc2c1	11.5%	-2.5%	19µM*	7.7%	-0.2%
COc1ccc(Cl)cc1NC(=O)c1ccc2c(c1)CCN2S(C)(=O)=O	x	11.5%	3.3%	x	x
COC(=O)c1ccccc1N1C(=O)C2C(C1=O)C1C=CC2C12CC2 (stereo not given)	2.8%	7.2%	4.6%	-1.2%	-5.6%
O=C(CN1C(=O)CCc2cc(S(=O)(=O)N3CCCCC3)ccc21)NCc1ccc(Cl)cc1	x	x	-7.3%	x	x
COc1ccc(Oc2cc(C)c3ccccc3n2)cc1	10.2%	-16.5%	u	-0.3%	0.4%
COc1ccc(OC)c(CCNC(=O)c2cnn(-c3ccccc3)c2-n2cccc2)c1	x	-36.1%	-15.2%	x	x
CN(C)c1ccc(C=Nc2cnn(C)c2C(N)=O)cc1	1.0%	x	4.78µM*	-4.3%	-5.4%
CC(=O)c1ccc(OCC(=O)c2ccc(-c3ccccc3)cc2)cc1	-0.8%	-1.6%	1.6%	-0.4%	-1.7%
COc1ccccc1-c1cc(C(=O)NCc2ccco2)no1	0.3%	0.5%	15.1µM*	13.6%	0.4%
COC(=O)C1=C(CS(=O)(=O)c2cc(Cl)ccc2OC)NC(=O)NC1c1ccccc1 (stereo not given)	x	8.2%	-0.7%	x	x
O=C(N/N=C/c1c[nH]c2ccccc12)c1cc(-c2ccccc2)n[nH]1	0.1%	2.1%	12µM*	-0.9%	-2.1%
O=C1CC(c2ccc3c(c2)OCCO3)Oc2ccc([N+](=O)[O-])cc21 (stereo not given)	0.562µM*	x	0.269µM*	u	x
COc1cc(OC)cc(C(=O)N[C@H](C(=O)OCc2cc(=O)oc3cc(C)ccc23)C(C)C)c1	-1.5%	-3.7%	8.49µM*	-3.8%	-1.1%
c1coc(CNc2c3c(nc4ncnn24)CCCC3)c1	-1.8%	-21.5%	2.5%	-2.3%	-2.3%
COc1ccc2c(c1)c1c(C)c3cnccc3c(C)c1n2CCCN	x	-1.4%[9.22 µM]	x	x	-0.6%[7.66 µM]
CCCn1c(C)cc(/C=C(\C#N)C(=O)OCC(=O)NC(=O)NC(C)(C)C)c1C	-3.0%	4.1%	16.9µM*	0.9%	-1.3%
O=C1/C(=C/c2ccc(O)cc2)SC(=S)N1CC1CCCO1 (stereo not given)	22.9%	x	u	-4.6%	x
COc1ccc(CNc2nc(-c3ccco3)nn2C(=O)CC(C)C)cc1	x	12.6µM*	x	x	x

Screening results deposited in PubChem by National Center for Advancing Translational Sciences (NCATS).
